# Out of some 410,000 compounds screened, about 1,200 (0.29%) were called active. Roughly 2% stayed inconclusive and do not appear here. This is one part of a sample in which actives are shown more often than they occur. A number with no mark means an inactive call. The call rests on the fitted dose curve; in most records, active means well fitted activation curve with a large enough effect; inconclusive means small, poorly fitted or top-dose-only effect; inactive means flat fitted curve, though single readings scatter.
# Test: qHTS of Nrf2 Activators; further: nearly all actives have a fitted effect of over 65% in size; on activation: % of control where 0% means no effect
# Settings: AREc32 ARE-luciferase reporter (MCF7-derived line), luminescence, 24 h; series mostly up to 46.1 µM; activation: at the top concentration
# Method in brief: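 Nrf2 activation is followed as ARE-luciferase induction in the AREc32 line after one day of compound treatment; luminescence is read with Steady-Glo.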
# Potency means the concentration at half of the fitted maximal effect.
Compound,activation,Potency
O=C(COC(=O)/C=C/c1ccc2c(c1)OCO2)NC1CCS(=O)(=O)C1 (stereo not given),5.37%,–
CNc1ccc(-c2nc(-c3ccccc3C)no2)cc1[N+](=O)[O-],5.97%,–
Nc1c(C(=O)c2cccs2)sc2nsc(SCCN3CCCCC3)c12,–,10 µM (active)
Cc1cc(NC(=O)c2ccc(-c3ccc(Cl)cc3)o2)cc(-c2nc3ncccc3o2)c1O,0.209%,–
CC(C)c1ccc(C2CC(=O)N3CN(C4CCCCC4)CSC3=C2C#N)cc1 (stereo not given),0.802%,–
Cc1cc(NC(C)C)n2c(nc3ccccc32)c1C#N,-0.5%,–
CC(=O)N1CCN(S(=O)(=O)c2c(F)cc(F)c(Cl)c2F)CC1,–,11.2 µM (active)
O=C(CN1C(=O)COc2ccccc21)Nc1ccc(F)cc1,–,12.6 µM (active)
O=C(c1cnc(Cl)c(Cl)c1)N1CCN(S(=O)(=O)c2ccc(F)cc2)CC1,0.398%,–
CCOCCCNC(=O)c1c(NC(=O)Cc2coc3ccc(C)cc23)sc2c1CCC2,0.518%,–
CC(C)c1ccc(NC(=O)C2CCN(c3nc(-c4ccc(C(C)C)cc4)no3)CC2)cc1,-5.01%,–
Cc1cccc(S(=O)(=O)c2cn(Cc3ccccc3)c3cc(N4CCOCC4)c(F)cc3c2=O)c1,-1.05%,–
CC(=O)c1nn(-c2ccc(OC(F)(F)F)cc2)nc1Nc1ccccc1,1.31%,–
COc1cccc(C(=O)NCc2ccc3c(c2)CCN3C(=O)c2ccncc2)c1,1.13%,–
Cc1ccccc1CNC(=O)CCCn1nc(C)c2sc3ccccc3c2c1=O,-0.165%,–
O=C(CSc1n[nH]c(=O)n1-c1ccccc1)Nc1ccccc1C(F)(F)F,0.332%,–
COc1ccc(-c2nc3scc(CCNS(=O)(=O)c4cc(F)ccc4OC)n3n2)cc1OC,10.4%,–
N#CC(=C1CCCC1)c1nc(-c2ccc(Cl)cc2)cs1,2.56%,–
Cc1ccnc(NC(=O)c2ccco2)n1,–,12.6 µM (active)
O/N=C(\c1ccc2c(c1)OCCO2)C1CCCCC1,-0.368%,–
COc1ccc(C(=O)Nc2onc3c2CCCC3)cc1,-0.816%,–
O=C(Nc1ccc2ccccc2c1[N+](=O)[O-])c1ccccc1,–,14.1 µM (active)
O=C(NCc1ccc2c(c1)CCN2C(=O)c1ccccc1)Nc1cc(F)ccc1F,0.064%,–
CC(C)(C)c1ccc(C(=O)N2CCC(c3nc(-c4ccc(S(=O)(=O)N5CCCC5)cc4)no3)CC2)cc1,-0.309%,–
CCCNC(=O)CCC(=O)N1Cc2ccccc2Oc2ncccc21,-0.631%,–
CCC(C(=O)Nc1cc(OC)ccc1OC)n1c(=O)c(C(F)(F)F)nc2ccccc21 (stereo not given),-0.375%,–
O=S(=O)(c1ccc2nc(NCc3ccccc3Cl)ccc2c1)N1CCCCC1,-1.7%,–

Compound,activation,Potency
CCOCC(=O)Nc1cc(OC)c(Cl)cc1OC,-0.102%,–
CCC1C/C(=C/c2cccs2)C(=O)/C(=C/c2cccs2)C1 (stereo not given),–,5.62 µM (active)
O=C(Nc1ccccc1F)c1ccccc1-c1ccc(C(F)(F)F)cc1,-0.545%,–
COc1cccc(N2CC(NC(=O)/C=C\c3ccccc3)CC2=O)c1 (stereo not given),0.229%,–
COc1ccccc1CNC(=O)c1ccc(CS(=O)c2ccccc2Cl)o1 (stereo not given),0.406%,–
COc1ccc(C2NC(=O)N(C)C3=C2C(=O)N(c2ccc(C(=O)O)cc2)C3)cc1 (stereo not given),-0.886%,–
Cn1c(=O)c2c(n3c4ccccc4nc13)NC(=O)CC2c1cccc(Cl)c1 (stereo not given),1.12%,–
Cc1nnc(NC(=O)/C=C/c2ccco2)s1,–,3.55 µM (active)
CNc1ccc(-c2nc(-c3ccco3)no2)cc1[N+](=O)[O-],–,1.41 µM (active)
Cc1n[nH]c(=O)n1-c1ccc(Oc2ccccc2)cc1,-0.567%,–
CCN(CC)CCNc1ncnc2c1cnn2-c1cc(Cl)ccc1C,9.13%,–
CCCc1nc2c3ccccc3ccn2c1Cc1ccccc1C(F)(F)F,10.7%,–
Cc1cc(C)cc(NC(=O)COC(=O)c2cc(C)oc2C)c1,0.443%,–
CCOc1ccc(CCNC(=O)c2csc3c2CCCCC3)cc1,2.83%,–
O=C(CN1C(=O)COc2ccc(S(=O)(=O)N3CCOCC3)cc21)N1CCN(c2cccc(Cl)c2)CC1,-1.02%,–
COc1ccc(-n2ccnc(NCCc3ccc(Cl)cc3)c2=O)cc1OC,3.86%,–
COc1ccc(Cl)cc1S(=O)(=O)N1CCC(c2ccncc2)CC1,3.31%,–
Cc1cc(C)cc(NC(=O)c2cnc3sc(N4CCCC4)nn3c2=O)c1,0.541%,–
O=C1OC(OC(=O)c2ccccc2Br)C(N2CCOCC2)=C1Cl (stereo not given),5.07%,–
O=C(Nc1nnc(S(=O)(=O)N2CCCc3ccccc32)s1)c1cccc(F)c1,7.1%,–
COc1ccc(Cc2nnc(SCC(=O)c3cccc([N+](=O)[O-])c3)n2C)cc1,0.136%,–
CCCCC1S/C(=N/N=C/c2cccs2)NC1=O (stereo not given),2.71% [at 9.22 µM],–
COc1ccc(-c2nnc(SCC(=O)Nc3ccc(C(C)C)cc3)nc2-c2ccc(OC)c(OC)c2)cc1OC,4.8%,–
COc1cccc(C(c2c(O)cc(C)n(Cc3ccco3)c2=O)N2CCN(c3ccccc3)CC2)c1 (stereo not given),-0.424%,–
Cc1ccc(NC2=C(Cl)C(=O)OC2OC(=O)c2ccccc2C)cc1 (stereo not given),0.434% [at 9.22 µM],–
Cc1ccc(-c2nnc(SCC(=O)NCc3ccccc3)nc2-c2ccc(C)cc2)cc1,5.5%,–
CN(C(=O)c1ccc2c(c1)N(Cc1cccc(Cl)c1)C(=O)c1ccccc1S2=O)C1CCCCC1 (stereo not given),-0.856%,–

Compound,activation,Potency
COc1cccc(C(=O)c2sc3nc(-c4ccccc4)cc(C(F)(F)F)c3c2N)c1,22.5%,–
O=C(Nc1nnc(-c2ccccc2F)s1)c1ccccc1F,–,3.16 µM (active)
O=C1/C(=C\c2ccc(O)cc2)CCC1CNc1ccc(Cl)cc1 (stereo not given),–,11.2 µM (active)
c1ccc(CSc2nnc(-c3ccco3)c(-c3ccco3)n2)cc1,–,12.6 µM (active)
CCC(=O)Nc1cccc(-c2nc3cc(C)ccc3o2)c1,8.65%,–
C=CCSc1nnc2c(n1)-c1cccc3cccc-2c13,–,12.6 µM (active)
CN(C)CCN=c1cc(-c2ccccc2)oc2ccc(Cl)cc12,–,11.2 µM (active)
Cc1cc(C)c(-c2n[nH]c3c2C(c2ccccc2F)N(CCO)C3=O)c(O)c1 (stereo not given),3.93%,–
N#Cc1ccc(C2N=C(c3ccccc3)NO2)cc1 (stereo not given),13.3%,–
Cc1c(CNC(C)c2ccccc2)c(C(=O)O)c(C)n1Cc1c(F)cccc1Cl (stereo not given),0.867%,–
CSc1ccccc1NC(=O)CCS(=O)(=O)c1nc(-c2cccs2)cc(C(F)(F)F)n1,0.415%,–
CCOC(=O)c1ccc2c(c1)N(Cc1cccc(OC)c1)C(=O)c1ccccc1S2(=O)=O,5.65%,–
Cc1ccc(CNC(=O)CSc2c3c(nc4cc(Cl)ccc24)CCCC3)cc1,26.8%,–
N#CC(=C1SC=CS1)c1nc(-c2ccccc2)cs1,–,7.08 µM (active)
Cc1nc(-c2ccccc2)sc1-c1nc(-c2ccccc2)ncc1S(=O)(=O)c1ccccc1,0.0302%,–
O=C(c1ccc(F)cc1)n1c(=S)nc2ccccn21,–,2.51 µM (active)
CC(Nc1ccc(-c2nc(-c3ccco3)no2)cc1[N+](=O)[O-])c1ccccc1 (stereo not given),28.3%,–
CCCNC(=O)C1CCC(Cn2c(=O)c3sccc3n(Cc3ccccc3F)c2=O)CC1 (stereo not given),-0.818%,–
COc1ccc(Br)cc1CN(C)CC(=O)Nc1cc([N+](=O)[O-])ccc1OC,0.584%,–
CC(=O)c1cccc(NC(=O)CSc2nc3c(c(=O)[nH]2)CCC3)c1,-0.0762%,–
Cc1csc(NC(=O)Nc2ccccc2[N+](=O)[O-])n1,–,4.47 µM (active)
COc1cc(NC(=O)c2cc(C3CC3)nc3c2c(C)nn3-c2ccccc2)cc(OC)c1,0.696%,–
Cc1cccc(NC(c2cccc(F)c2)c2ccc3ccc(C)nc3c2O)n1 (stereo not given),14.1%,–
COc1ccc(N2C(=O)C3C(C2=O)C(C(=O)c2ccccc2)N2CCCC32)cc1 (stereo not given),–,12.6 µM (active)
Cc1ccc2c(N)c(C(=O)c3ccccc3)sc2n1,–,8.91 µM (active)
Cc1cc(C(=O)NCCc2ccc(Cl)cc2)c(C)o1,0.668%,–
COc1ccc(NC(=O)c2sc3nc(-c4cc5cccc(OC)c5oc4=O)[nH]c(=O)c3c2C)cc1,-0.615%,–

Compound,activation,Potency
CCSc1ncc(Cl)c(C(=O)Nc2c(C(=O)c3ccccc3)oc3ccccc23)n1,1.26%,–
Cc1c(Cl)cccc1NC(=O)c1noc2c1CCCC2,14.5%,–
Fc1ccc(CSc2nc(NCc3ccccc3)c3ccccc3n2)cc1,6.47%,–
CCOc1ccc(CCNC(=O)c2ccc3c(c2)sc2nc(-c4ccc(F)cc4)cn23)cc1OCC,3.06%,–
O=C(Nc1ccc(OC(F)(F)F)cc1)C1CCCN(S(=O)(=O)c2ccc(Br)s2)C1 (stereo not given),-0.453%,–
Cc1cccc(C(=O)Nc2ccc(-c3nc4ncccc4o3)cc2C)c1,0.321%,–
O=C1/C(=C/c2cccs2)CCC1C1CCCC1 (stereo not given),3.98%,–
c1ccc(Cc2c(-c3ccco3)nc3c4ccccc4ccn23)cc1,–,6.31 µM (active)
COc1cccc(N=C2SC(C(=O)Nc3cccc(Cl)c3)CC(=O)N2C)c1 (stereo not given),4.5%,–
O=C(Nc1ccc(Cl)cc1)c1csc([C@@H]2O[C@H](CO)[C@H](O)[C@H](O)[C@H]2O)n1,-0.424%,–
O=C(/C=C/c1ccc2c(c1)OCCO2)c1ccc(O)cc1,–,5.01 µM (active)
COc1ccc2oc(=O)c(-c3cn4c(n3)sc3cc(OC)ccc34)cc2c1,0.368%,–
Cn1nc(-c2ccccc2)c(-c2ccccc2)c(C(=O)Nc2ccc(S(N)(=O)=O)cc2)c1=O,4.53%,–
CCOC(=O)c1c(C)[nH]c(C)c1S(=O)(=O)N1CCC(C(=O)Nc2ccc(C)c(Cl)c2)CC1,-0.0095%,–
COc1c(Cl)cc(Cl)cc1C(=O)Nc1cccc2cccnc12,4.52%,–
CCCS(=O)(=O)c1c(Nc2ccccc2C)sc(C(=O)c2ccccc2)c1N,-0.703%,–
CCOc1cc(NC(=O)CCl)c(OCC)cc1NC(C)=O,–,14.1 µM (active)
O=C(Nc1cccc(Cl)c1)c1csnn1,10.6%,–
COc1cc(Cl)c(NC(=O)CC(C)S(=O)(=O)c2cc3c(cc2C)NC(=O)CO3)c(OC)c1 (stereo not given),3.6%,–
CN(C)CCCn1c(-c2ccc(Cl)cc2)csc1=Nc1ccccc1,-0.674%,–
O=C(c1ccc(F)cc1)N1CCCC(C(=O)N2CCCCC2)C1 (stereo not given),-0.854%,–
CC(=O)c1ccc(NC(=O)CSc2c(C(C)C)cnc3c2c(=O)n(C)c(=O)n3C)cc1,-0.575%,–
Cc1ccc(-c2csc(C(C#N)=C(O)CN3CCN(C(=O)c4ccco4)CC3)n2)cc1,1.52%,–
O=[N+]([O-])c1cccc(C=NN=Cc2ccccc2O)c1,–,10 µM (active)
